Results reported in the supplement of paper PMC3545927.
Some of the results follow. How many sequences the whole screen found active is unknown.

Biological target: furin, P09958
Assay: furin cleavage Z-score vs untreated control; higher = more cleavage, active = 3.5 or more, inactive = 1 or less, 8 variable residues between constant flanks
Outline: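 Read counts from sequencing released DNA gave abundance for each bead-bound 8-mer peptide–cDNA fusion cut by purified furin over 7.5, 15 or 30 min. The cleavage Z-score compares log counts with furin-free reactions after lowess adjustment and median absolute deviation scaling.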
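Note: purified furin at 1:10 enzyme:substrate in 50 mM HEPES pH 7.5.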

Sequence of furin, P09958 (P09958 whole entry): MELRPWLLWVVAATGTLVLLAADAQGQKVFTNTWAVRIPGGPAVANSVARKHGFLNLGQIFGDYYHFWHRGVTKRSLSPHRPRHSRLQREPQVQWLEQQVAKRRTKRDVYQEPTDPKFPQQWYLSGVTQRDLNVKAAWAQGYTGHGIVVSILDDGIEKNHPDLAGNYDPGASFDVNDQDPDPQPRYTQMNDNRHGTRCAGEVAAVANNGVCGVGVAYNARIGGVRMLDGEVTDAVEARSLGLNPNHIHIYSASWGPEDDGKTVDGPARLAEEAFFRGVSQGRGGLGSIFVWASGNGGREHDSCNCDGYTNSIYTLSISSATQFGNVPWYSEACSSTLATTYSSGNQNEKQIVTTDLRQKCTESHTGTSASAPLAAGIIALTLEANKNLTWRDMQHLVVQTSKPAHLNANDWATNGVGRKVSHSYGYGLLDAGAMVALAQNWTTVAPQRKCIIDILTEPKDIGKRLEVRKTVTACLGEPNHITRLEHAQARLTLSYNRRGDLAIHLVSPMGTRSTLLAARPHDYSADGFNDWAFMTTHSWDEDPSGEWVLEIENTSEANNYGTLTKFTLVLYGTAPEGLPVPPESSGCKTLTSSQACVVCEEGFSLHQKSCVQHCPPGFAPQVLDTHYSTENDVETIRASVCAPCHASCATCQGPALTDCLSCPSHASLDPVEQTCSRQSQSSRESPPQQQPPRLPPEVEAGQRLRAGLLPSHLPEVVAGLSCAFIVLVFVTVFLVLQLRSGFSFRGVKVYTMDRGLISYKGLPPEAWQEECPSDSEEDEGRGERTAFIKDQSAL

Row | Sequence | furin cleavage Z-score (7.5 min) | furin cleavage Z-score (15 min) | furin cleavage Z-score (30 min)
1 | CARTPRPGEQAGNASASA [FS-2832] | -0.162 (inactive) | -0.138 (inactive) | -0.877 (inactive)
2 | CARTRRLLDKAGNASASA [FS-2834] | -0.433 (inactive) | -1.53 (inactive) | -0.417 (inactive)
3 | CARTPRGLDDAGNASASA [FS-3110] | 5.13 (active) | 6.18 (active) | 6 (active)
4 | CARTRRALSDAGNASASA [FS-3173] | 7.04 (active) | 8.87 (active) | 6.82 (active)
5 | CARTRRHLHDAGNASASA [FS-2615] | 7.74 (active) | 9.2 (active) | 8.75 (active)
6 | CAITPRCLVDAGNASASA [HC462] | -0.371 (inactive) | -0.729 (inactive) | -2.3 (inactive)
7 | CARTRRLLWAAGNASASA [FS-2097] | -0.0202 (inactive) | 0.591 (inactive) | -0.328 (inactive)
8 | CAESTLSTALAGNASASA [HC1329] | -0.324 (inactive) | 0.0602 (inactive) | 1.27
9 | CAEVPCHRPDAGNASASA [HC2411] | -1.49 (inactive) | -0.692 (inactive) | 0.135 (inactive)
10 | CAASSSKKRSAGNASASA [FS-1310] | 1.7 | 1.89 | 0.28 (inactive)
11 | CAHNGLRDLAAGNASASA [HC641] | -0.235 (inactive) | 0.0336 (inactive) | 0.434 (inactive)
12 | CAILSRKKRSAGNASASA [FS-598] | 13.1 (active) | 11 (active) | 8.58 (active)
13 | CAHNGRKKRSAGNASASA [FS-794] | 12.6 (active) | 13.4 (active) | 9.77 (active)
14 | CADTGYPKRSAGNASASA [FS-1587] | 0.338 (inactive) | -0.532 (inactive) | 2.06
15 | CAEVPCHFPSAGNASASA [HC2367] | 0.277 (inactive) | -0.0294 (inactive) | 0.605 (inactive)
16 | CAEAWRSRRDAGNASASA [FS-761] | 5 (active) | 6.16 (active) | 5.62 (active)
17 | CATPKRSRRDAGNASASA [FS-202] | 10.5 (active) | 10.4 (active) | 6.86 (active)
18 | CAQPSSSRRDAGNASASA [FS-1251] | -0.0806 (inactive) | -1.03 (inactive) | -1.19 (inactive)
19 | CAVLTRSRRDAGNASASA [FS-573] | 15.8 (active) | 16 (active) | 10.2 (active)
20 | CATPTVATRDAGNASASA [HC282] | -1.53 (inactive) | 0.0271 (inactive) | -0.971 (inactive)
21 | CAEVVTSRWVAGNASASA [HC2213] | 0.434 (inactive) | -0.178 (inactive) | 1.55
22 | CAEVVTSTWDAGNASASA [HC2251] | -0.232 (inactive) | -0.217 (inactive) | -0.0353 (inactive)

Row | Sequence | furin cleavage Z-score (7.5 min) | furin cleavage Z-score (15 min) | furin cleavage Z-score (30 min)
23 | CAWHSRRKRLAGNASASA [FS-210] | 9.83 (active) | 11.7 (active) | 10.6 (active)
24 | CAGPQRQKKLAGNASASA [FS-1202] | -0.669 (inactive) | -1.47 (inactive) | -0.377 (inactive)
25 | CAKPARVSKDAGNASASA [FS-259] | -0.289 (inactive) | -0.617 (inactive) | -0.0479 (inactive)
26 | CALHSRPQRLAGNASASA [FS-939] | 0.578 (inactive) | 1.4 | 1.43
27 | CAGPIRRKRLAGNASASA [FS-1526] | 11.1 (active) | 11.4 (active) | 9.25 (active)
28 | CAKPARRKRLAGNASASA [FS-44] | 8.86 (active) | 9.53 (active) | 10.1 (active)
29 | CALHSRNKRLAGNASASA [FS-607] | 7.17 (active) | 9.47 (active) | 6.69 (active)
30 | CANEMEECSQAGNASASA [HC1801] | -0.962 (inactive) | 0.682 (inactive) | -0.461 (inactive)
31 | CAETVTSTWVAGNASASA [HC2178] | -0.174 (inactive) | 0.0107 (inactive) | 0.00907 (inactive)
32 | CAARRRRKRLAGNASASA [FS-9] | 9.78 (active) | 12.2 (active) | 9.85 (active)
33 | CAQQELRKRLAGNASASA [FS-1390] | 0.809 (inactive) | 0.166 (inactive) | 1.43
34 | CAVQVRGKRLAGNASASA [FS-312] | 6.21 (active) | 7.9 (active) | 7.68 (active)
35 | CAVGGVEHRLAGNASASA [HC477] | 0.551 (inactive) | 1.48 | 0.304 (inactive)
36 | CARRRRDSRSAGNASASA [FS-1267] | 9.84 (active) | 9.21 (active) | 7.48 (active)
37 | CANKVRAKRSAGNASASA [FS-618] | 10.6 (active) | 10.4 (active) | 8.36 (active)
38 | CAGQPGLKRSAGNASASA [FS-1203] | -1.59 (inactive) | 1.19 | -2.33 (inactive)
39 | CARRATLKRSAGNASASA [FS-624] | 3.99 (active) | 5.42 (active) | 4.76 (active)
40 | CARRRRRKESAGNASASA [FS-2298] | 2.91 | 3.94 (active) | 2.81
41 | CAVFSRDSRSAGNASASA [FS-103] | 2.25 | 0.692 (inactive) | 2.36
42 | CAKGWRLLAPAGNASASA [HC671] | 0.0408 (inactive) | 0.181 (inactive) | -0.469 (inactive)
43 | CALPINALSNAGNASASA [HC1381] | 0.137 (inactive) | -0.538 (inactive) | -0.0923 (inactive)
44 | CAFWEGVFTGAGNASASA [HC939] | -1.63 (inactive) | 0.063 (inactive) | -1.49 (inactive)
